In PubChem BioAssay (Tox21):
Inconclusive results are not listed. Calls of active or inactive are those of the source. Unless noted, the call rests on the fitted dose curve.

Tests used:
[1] = Nuclear factor erythroid 2-related factor 2/antioxidant responsive element (Nrf2/ARE) small molecule agonists: qHTS cell viability counter screen in human keratinocytes (AID 1919968; active means well fitted curve in the direction sought with a large enough effect in the repeat runs; an effect the other way counts as inactive or inconclusive; further: nearly all actives have a fitted effect of over 55% in size; further: potency means the concentration at half of the fitted maximal effect)
How it was run: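 Seed 1,500 KeratinoSens cells per well, then incubate 5 h at 37 C/5% CO2. Add compounds in DMSO and incubate 23 h. Add CellTiter-Fluor, wait 1 h and read fluorescence.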

[2] = Nuclear factor erythroid 2-related factor 2/antioxidant responsive element (Nrf2/ARE) small molecule agonists: luciferase reporter gene qHTS assay in human keratinocytes (AID 1919969); further: nearly all actives have a fitted effect of over 35% in size; further: potency means the concentration at half of the fitted maximal effect
[3] = molecular target: Gonadotropin-releasing hormone receptor (Homo sapiens) (UniProt P30968); assay: Human gonadotropin-releasing hormone receptor (GnRHR) small molecule agonists, calcium flux assay in GnRHR-HEK293 cells (AID 1920063); further: nearly all actives have a fitted effect of over 35% in size
Chain of Gonadotropin-releasing hormone receptor (Homo sapiens) (P30968 whole entry, looked up): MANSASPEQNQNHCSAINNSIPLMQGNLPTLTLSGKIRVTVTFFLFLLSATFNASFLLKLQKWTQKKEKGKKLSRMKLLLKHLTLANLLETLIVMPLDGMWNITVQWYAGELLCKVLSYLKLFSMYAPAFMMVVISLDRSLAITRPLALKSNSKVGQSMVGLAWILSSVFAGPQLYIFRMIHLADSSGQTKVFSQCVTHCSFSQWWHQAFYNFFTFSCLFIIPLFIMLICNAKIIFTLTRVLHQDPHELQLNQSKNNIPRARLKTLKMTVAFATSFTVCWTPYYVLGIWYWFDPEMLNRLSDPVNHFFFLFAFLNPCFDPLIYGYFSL
How it was run: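 Cells: HEK293 stably expressing human GnRHR. Steps: overnight (18 h) culture, 1 h calcium dye loading at 37 C, compound addition, kinetic fluorescence read at 480/540 nm. Each compound tested at 15 concentrations in triplicate.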

[4] = molecular target: KiSS-1 receptor (Homo sapiens) (UniProt Q969F8); assay: Human kisspeptin (KISS1R) small molecule agonists, calcium flux assay in KISS1R-HEK293 cells (AID 1920064; active means well fitted curve in the direction sought with a large enough effect in the repeat runs; an effect the other way counts as inactive or inconclusive)
Chain of KiSS-1 receptor (Homo sapiens) (Q969F8 whole entry, looked up): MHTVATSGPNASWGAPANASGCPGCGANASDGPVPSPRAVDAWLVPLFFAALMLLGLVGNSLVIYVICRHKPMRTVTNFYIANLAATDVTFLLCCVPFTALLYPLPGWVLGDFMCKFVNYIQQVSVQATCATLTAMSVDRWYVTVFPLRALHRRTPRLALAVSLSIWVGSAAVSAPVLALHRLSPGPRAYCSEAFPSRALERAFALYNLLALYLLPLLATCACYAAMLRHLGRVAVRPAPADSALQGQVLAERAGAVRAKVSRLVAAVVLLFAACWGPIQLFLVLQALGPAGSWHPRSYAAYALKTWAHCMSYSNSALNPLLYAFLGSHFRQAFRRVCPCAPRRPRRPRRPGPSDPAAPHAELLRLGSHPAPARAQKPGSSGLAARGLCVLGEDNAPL
How it was run: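 Cells plated and incubated 18 h; dye added, 1 h at 37 C; compounds in DMSO pinned in; signal read at 480/540 nm every second for 3 min. Each compound tested at 15 concentrations in triplicate.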

[5] = p53 small molecule agonists, cell-based qHTS assay with human liver microsomes (AID 1963577);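 further: p53 response element beta-lactamase reporter cells with liver microsomes plus NADPH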
How it was run: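 Reporter activation was measured by LiveBLAzer fluorescence intensity in p53RE-bla cells, which had been exposed to compounds for 16 h at 37 C alongside 0.5 mg/mL human liver microsomes and 0.5 mg/mL NADPH (final concentrations).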

[6] = p53 small molecule agonists, cell-based qHTS assay with rat liver microsomes (AID 1963578)
How it was run: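 Compound in DMSO added to p53RE-bla cells 5 h post-plating; rat microsomes/NADPH 0.5 mg/mL final; 16 h, 37 C; LiveBLAzer 2 h RT.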

[7] = p53 small molecule agonists, cell-based qHTS assay with human liver microsomes: qHTS cell viability counter screen (AID 1963579); further: nearly all actives have a fitted effect of over 45% in size; further: potency means the concentration at half of the fitted maximal effect
How it was run: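 HLM-supplemented (0.5 mg/mL final) and NADPH-supplemented (0.5 mg/mL final) p53RE-bla cultures, 4,000 cells per well, were dosed with compounds in DMSO for 16 h at 37 C; luminescent ATP detection (CellTiter-Glo, 30 min, room temperature) quantified surviving cells.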

[8] = p53 small molecule agonists, cell-based qHTS assay with rat liver microsomes: qHTS cell viability counter screen (AID 1963580); further: nearly all actives have a fitted effect of over 45% in size
How it was run: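 In HCT-116 cells carrying a p53 response element-bla reporter, compounds were metabolically activated in situ by rat liver microsomes with NADPH over 16 h. Cell ATP content then served as the cytotoxicity measure.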

[9] = p53 small molecule agonists, cell-based qHTS assay: qHTS cell viability counter screen (AID 1963581); further: nearly all actives have a fitted effect of over 45% in size
How it was run: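 Cells: HCT-116 with p53 response element-driven beta-lactamase. Treatment: 16 h, 37 C, compounds in DMSO. Read: CellTiter-Glo luminescence after 30 min RT.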

[10] = p53 small molecule agonists, cell-based qHTS assay (AID 1963582; active means well fitted activation curve with a large enough effect in the signal ratio in the repeat runs, not every such curve was filed as active; the % refers to the signal ratio)
How it was run: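 Quantitative HTS in p53RE-bla cells: after a 5 h settling period, compounds delivered in DMSO were left on cells for 16 h at 37 C, and reporter induction was measured as fluorescence following 2 h substrate loading.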

[11] = molecular target: 5-hydroxytryptamine receptor 2A (Homo sapiens) (UniProt P28223); assay: 5-hydroxytryptamine receptor 2A (HTR2A) small molecule agonists, cell-based qHTS assay (AID 1963587); further: nearly all actives have a fitted effect of over 30% in size; further: potency means the concentration at half of the fitted maximal effect
Chain of 5-hydroxytryptamine receptor 2A (Homo sapiens) (P28223 whole entry, looked up): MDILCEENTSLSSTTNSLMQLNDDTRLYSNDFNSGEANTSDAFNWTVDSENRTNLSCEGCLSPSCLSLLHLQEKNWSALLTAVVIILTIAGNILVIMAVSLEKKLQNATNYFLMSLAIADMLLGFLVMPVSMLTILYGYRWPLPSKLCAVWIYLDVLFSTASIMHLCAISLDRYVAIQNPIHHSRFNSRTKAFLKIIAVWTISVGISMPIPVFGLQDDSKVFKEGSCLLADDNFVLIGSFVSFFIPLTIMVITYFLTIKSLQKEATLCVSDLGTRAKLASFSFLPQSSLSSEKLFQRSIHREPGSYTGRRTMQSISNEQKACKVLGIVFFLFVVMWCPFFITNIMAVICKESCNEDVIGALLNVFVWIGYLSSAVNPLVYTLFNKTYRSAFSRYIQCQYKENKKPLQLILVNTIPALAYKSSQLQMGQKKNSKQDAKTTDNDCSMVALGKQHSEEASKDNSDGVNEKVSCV
How it was run: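 HTR2A-CHO cells, plated 18 h at 37 C/5% CO2, dye-loaded 1 h at 37 C; compounds in DMSO added by pin tool (agonist mode). Intracellular calcium flux read as kinetic fluorescence on FDSS over 2 min at 1 s intervals.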

[12] = molecular target: Muscarinic acetylcholine receptor M1 (Homo sapiens) (UniProt P11229); assay: Cholinergic receptor muscarinic 1 (CHRM1) small molecule antagonists, cell-based qHTS assay (AID 1963588); further: nearly all actives have a fitted effect of over 40% in size
Chain of Muscarinic acetylcholine receptor M1 (Homo sapiens) (P11229 whole entry, looked up): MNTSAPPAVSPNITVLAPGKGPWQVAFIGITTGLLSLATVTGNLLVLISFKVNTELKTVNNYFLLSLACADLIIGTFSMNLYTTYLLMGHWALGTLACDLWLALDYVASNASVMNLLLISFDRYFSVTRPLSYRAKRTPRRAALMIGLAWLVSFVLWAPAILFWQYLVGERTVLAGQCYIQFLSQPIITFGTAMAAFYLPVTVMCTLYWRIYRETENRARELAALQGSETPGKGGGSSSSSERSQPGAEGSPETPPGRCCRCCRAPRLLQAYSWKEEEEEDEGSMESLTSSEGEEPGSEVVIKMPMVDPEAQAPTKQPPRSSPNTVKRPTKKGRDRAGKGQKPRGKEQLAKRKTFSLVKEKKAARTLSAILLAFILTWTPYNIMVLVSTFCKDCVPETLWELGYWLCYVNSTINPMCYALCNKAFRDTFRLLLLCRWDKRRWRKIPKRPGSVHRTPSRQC
How it was run: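 CHRM1-CHO calcium-flux assay, antagonist mode. Cells were seeded 18 h, dye-loaded 1 h at 37 C and given compound for 5 min at RT, then acetylcholine was added at 50nM. FDSS fluorescence was read 3 min; 15 concentrations, three runs.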

[13] = molecular target: Muscarinic acetylcholine receptor M1 (Homo sapiens) (UniProt P11229); assay: Cholinergic receptor muscarinic 1 (CHRM1) small molecule agonists, cell-based qHTS assay (AID 1963589); further: nearly all actives have a fitted effect of over 35% in size
How it was run: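 Agonist-mode qHTS in CHO cells stably carrying human muscarinic M1. Intracellular calcium is tracked by fluorescence every second after compound transfer; each compound runs at 15 concentrations in three independent runs.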

[14] = cAMP Responsive Elements (CRE) small molecule agonists, cell-based qHTS assay (AID 1963590)
How it was run: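 Agonist mode qHTS in CRE-bla HEK 293T cells: compounds dosed from DMSO for 3 h at 37 C/5% CO2, followed by LiveBLAzer B/G FRET substrate for 2 h at room temperature.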

[15] = cAMP Responsive Elements (CRE) small molecule antagonists, cell-based qHTS assay (AID 1963591; active means well fitted inhibition curve with a large enough effect in the signal ratio in the repeat runs, not every such curve was filed as active; the % refers to the signal ratio)
How it was run: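 Antagonist mode: test compounds are co-incubated with the adenylyl cyclase activator NKH477 (0.25 uM final) on CRE-bla HEK293T cells for 3 h at 37 °C, followed by LiveBLAzer substrate loading.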

[16] = molecular target: Beta-2 adrenergic receptor (Homo sapiens) (UniProt P07550); assay: Adrenergic beta2 receptor (ADRB2) small molecule antagonists, cell-based qHTS assay (AID 1963592); further: series mostly up to about 92 µM; nearly all actives have a fitted effect of over 50% in size
Chain of Beta-2 adrenergic receptor (Homo sapiens) (P07550 whole entry, looked up): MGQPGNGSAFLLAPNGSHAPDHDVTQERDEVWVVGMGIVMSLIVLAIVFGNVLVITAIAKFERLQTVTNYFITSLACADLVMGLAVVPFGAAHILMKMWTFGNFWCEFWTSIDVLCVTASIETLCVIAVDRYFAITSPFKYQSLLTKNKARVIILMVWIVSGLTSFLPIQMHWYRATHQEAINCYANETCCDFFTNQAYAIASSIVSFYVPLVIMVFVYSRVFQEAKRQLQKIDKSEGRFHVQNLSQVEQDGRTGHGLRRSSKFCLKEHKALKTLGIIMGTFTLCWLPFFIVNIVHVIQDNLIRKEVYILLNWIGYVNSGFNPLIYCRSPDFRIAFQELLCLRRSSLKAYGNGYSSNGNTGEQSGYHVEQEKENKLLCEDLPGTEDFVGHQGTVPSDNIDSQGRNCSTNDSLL
How it was run: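 Cells (CHO, stable ADRB2 overexpression) incubated 18-20hr at 37C; compounds added from DMSO; agonist mix (1nM isoproterenol, 100uM IBMX, 25uM Ro-20-1724) added; 0.5hr RT; d2-cAMP and anti-cAMP-cryptate added; 1hr RT; 665/615 nm read.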

[17] = molecular target: D(2) dopamine receptor (Homo sapiens) (UniProt P14416); assay: Dopamine D2 receptor (DRD2) small molecule agonists, cell-based qHTS assay (AID 1963594); further: nearly all actives have a fitted effect of over 35% in size
Chain of D(2) dopamine receptor (Homo sapiens) (P14416 whole entry, looked up): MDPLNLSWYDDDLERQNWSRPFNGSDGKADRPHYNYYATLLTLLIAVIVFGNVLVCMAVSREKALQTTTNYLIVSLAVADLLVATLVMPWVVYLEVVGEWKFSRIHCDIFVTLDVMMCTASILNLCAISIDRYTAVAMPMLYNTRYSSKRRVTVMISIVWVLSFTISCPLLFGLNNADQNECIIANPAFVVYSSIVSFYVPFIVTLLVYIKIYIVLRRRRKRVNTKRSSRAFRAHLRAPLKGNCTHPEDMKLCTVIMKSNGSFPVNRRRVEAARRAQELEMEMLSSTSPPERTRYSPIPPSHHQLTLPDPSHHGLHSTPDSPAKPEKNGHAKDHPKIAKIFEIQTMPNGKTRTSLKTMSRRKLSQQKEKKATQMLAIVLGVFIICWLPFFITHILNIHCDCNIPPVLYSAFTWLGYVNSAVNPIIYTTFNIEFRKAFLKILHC
How it was run: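 HEK293 cells stably expressing DRD2 were cultured 24 h at 37 C, then given Ro20-1724 (0.1 mM final) and compounds for 10 min at room temperature. NKH477 (200nM) was then added for 30 min. cAMP was read by HTRF.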

[18] = molecular target: D(2) dopamine receptor (Homo sapiens) (UniProt P14416); assay: Dopamine D2 receptor (DRD2) small molecule antagonists, cell-based qHTS assay (AID 1963595; active means well fitted inhibition curve with a large enough effect in the signal ratio in the repeat runs, with a control signal flat; the % refers to the signal ratio)
How it was run: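 HEK293 cells stably expressing DRD2, preincubated with 0.1 mM Ro20-1724 and compounds 10 min, were stimulated with 200 nM NKH477 plus 12 nM quinpirole for 30 min at room temperature; cAMP measured by HTRF (665/620 nm).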

[19] = molecular target: Beta-2 adrenergic receptor (Homo sapiens) (UniProt P07550); assay: Adrenergic beta2 receptor (ADRB2) small molecule agonists, cell-based qHTS assay (AID 1963593); further: potency means the concentration at half of the fitted maximal effect;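 on activation: CHO cells stably overexpressing human ADRB2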
How it was run: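 CHO cells stably over-expressing ADRB2 were plated overnight at 37C, then dosed with compounds plus a stimulation mix containing 100uM IBMX and 25uM Ro-20-1724 for 0.5hr at room temperature. cAMP was measured by HTRF competition, 1hr.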

[20] = molecular target: 5-hydroxytryptamine receptor 2A (Homo sapiens) (UniProt P28223); assay: 5-hydroxytryptamine receptor 2A (HTR2A) small molecule antagonists, cell-based qHTS assay (AID 1963586); further: nearly all actives have a fitted effect of over 45% in size
How it was run: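 Antagonist-mode intracellular calcium assay: DOI (4 nM) added after 5 min compound pre-incubation at room temperature to dye-loaded HTR2A-CHO cells. Fluorescence followed for 3 min, sampled every second.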
On the % scale 0 is the no-effect control and ±100 the full control effect.

CCC=O
inactive: Potency [1] | Potency [2] | Potency [3] | outcome [4] | Potency [5] | Potency [6] | Potency [7] | Potency [8] | Potency [9] | Potency [10] | Potency [11] | Potency [12] | Potency [13] | Potency [14] | Potency [15] | Potency [16] | Potency [17] | Potency [18]

Clc1cc(Cl)c(Cl)nc1Cl
active: Potency [11] 24.6 µM
inactive: Potency [1] | Potency [2] | Potency [3] | outcome [4] | Potency [5] | Potency [6] | Potency [7] | Potency [8] | Potency [9] | Potency [10] | Potency [12] | Potency [13] | Potency [14] | Potency [15] | Potency [16] | Potency [17] | Potency [18]

CC(C)CCCCCCOC(=O)CCCCC(=O)OCCCCCCC(C)C
inactive: Potency [1] | Potency [2] | Potency [3] | outcome [4] | Potency [5] | Potency [6] | Potency [7] | Potency [8] | Potency [9] | Potency [10] | Potency [11] | Potency [12] | Potency [13] | Potency [14] | Potency [15] | Potency [16] | Potency [19] | Potency [18]

CCCCCCOC(=O)CCCCC(=O)OCCCCCC
inactive: Potency [1] | Potency [2] | Potency [3] | outcome [4] | Potency [6] | Potency [7] | Potency [8] | Potency [9] | Potency [10] | Potency [11] | Potency [12] | Potency [13] | Potency [14] | Potency [15] | Potency [16] | Potency [17] | Potency [18]

O=C(O)Cc1c(Cl)ccc(Cl)c1Cl
inactive: Potency [1] | Potency [2] | Potency [3] | outcome [4] | Potency [6] | Potency [7] | Potency [8] | Potency [9] | Potency [10] | Potency [20] | Potency [11] | Potency [12] | Potency [13] | Potency [16] | Potency [19] | Potency [17] | Potency [18]

C=CC(=O)OCCOCCOC(=O)C=C
active: Potency [1] 54.7 µM | Potency [2] 24.4 µM
inactive: Potency [3] | outcome [4] | Potency [5] | Potency [6] | Potency [8] | Potency [20] | Potency [11] | Potency [12] | Potency [13] | Potency [16] | Potency [19] | Potency [17] | Potency [18]

CC1OCCC1=O (centres undefined)
inactive: Potency [1] | Potency [2] | Potency [3] | outcome [4] | Potency [5] | Potency [6] | Potency [7] | Potency [9] | Potency [10] | Potency [20] | Potency [11] | Potency [12] | Potency [14] | Potency [15] | Potency [16] | Potency [17] | Potency [18]

C[n+]1cc2c3c(ccc2c2ccc4cc5c(cc4c21)OCO5)OCO3
active: Potency [1] 1.64 µM | Potency [2] 1.46 µM | Potency [7] 9.73 µM | Potency [19] 9.2 µM
inactive: activity change [3] 3.58% [at 11.8 µM, stronger effect = higher value] | activation [4] 0.698% [at 15.8 µM] | activation [5] -8.2% [at 13.5 µM] | activation [6] -6.71% [at 13.6 µM] | activity change, negative = cytotoxicity [9] -21.2% [at 13.5 µM] | activation [10] -0.417% [at 13.5 µM] | activity, negative = inhibition [20] 8.48% [at 12.7 µM] | activation [11] 10.7% [at 15.9 µM] | activity, negative = inhibition [12] -0.831% [at 12.6 µM]

CCN(CC)c1ccc(N)cc1
inactive: Potency [3] | outcome [4] | Potency [5] | Potency [6] | Potency [8] | Potency [9] | Potency [10] | Potency [20] | Potency [11] | Potency [12] | Potency [13] | Potency [16]
active: Potency [1] 22.3 µM | Potency [2] 31.5 µM

CCCCCCCC/C=C\CCCCCCCCN
active: Potency [11] 21.3 µM
inactive: Potency [1] | Potency [2] | Potency [3] | outcome [4] | Potency [5] | Potency [8] | Potency [9] | Potency [10] | Potency [12] | Potency [13] | Potency [14] | Potency [15] | Potency [16] | Potency [18]

Nc1ncnc2c1ncn2[C@@H]1O[C@H](CO)[C@@H](O)[C@H]1O
inactive: Potency [1] | Potency [2] | Potency [3] | outcome [4] | Potency [5] | Potency [6] | Potency [7] | Potency [8] | Potency [20] | Potency [11] | Potency [12] | Potency [13] | Potency [14] | Potency [15] | Potency [16]

CCCCCCCCCCCCCCCCCCOS(=O)(=O)O
active: Potency [1] 68.6 µM
inactive: Potency [2] | Potency [3] | outcome [4] | Potency [5] | Potency [6] | Potency [7] | Potency [9] | Potency [10] | Potency [20] | Potency [12] | Potency [13] | Potency [14] | Potency [15] | Potency [16] | Potency [18]

O=C(NCCc1c[nH]c2ccccc12)c1cccnc1
active: Potency [11] 3.01 µM
inactive: Potency [1] | Potency [2] | Potency [3] | outcome [4] | Potency [5] | Potency [6] | Potency [8] | Potency [10] | Potency [12] | Potency [13] | Potency [14] | Potency [15] | Potency [16] | Potency [19] | Potency [18]

CCN1CCCC1CN (centres undefined)
inactive: Potency [1] | Potency [2] | Potency [3] | outcome [4] | Potency [5] | Potency [7] | Potency [9] | Potency [10] | Potency [20] | Potency [12] | Potency [14] | Potency [15] | Potency [16] | Potency [17] | Potency [18]
